{"source": "PubChem BioAssay (NCI)", "note": "About 83,000 compounds went through this panel and 20% of them were active in at least one assay; those are over-represented in the sample as a whole.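 Compound tested at a single concentration for 48 hours in 96-well plates; a percent growth value below 10 was scored as active.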 Unmarked numbers belong to inactive results. The source made the active and inactive calls."}
{"tested_on": "OVCAR-3 ovarian", "experiment": "NCI-60 one-dose screen, 48 h (100 = growth as untreated, 0 = no growth, -100 = all killed)", "settings": "10 µM unless noted", "description": "Growth inhibition of the OVCAR-3 human tumor cell line is measured as a screen for anti-cancer activity. Cells are grown in 96 well plates and exposed to the test compound for 48 hours. Compounds are tested at a single concentration, which is 10^-5 M for most compounds. The reported endpoint is percent growth (GI% or GIPRCNT), where numbers from 0 - 100% represent growth inhibition, and numbers from -100% - 0 represent cell death. For example, a value of 40 represents 60% growth inhibition. A value of 0 means no net growth occurred over the course of the experiment. A value of -40 indicates 40% of cells at the beginning of the experiment died by the end of the experiment. A value of -100 means all cells are dead at the end of the experiment.\nNCI-60 Human Tumor Cell Lines Screen was performed using the standard one-dose NCI protocol, which is described in more detail at https://dtp.cancer.gov/discovery_development/nci-60/default.htm.\nCompounds with GIPRCNT values below 10 were considered active. Activity score was based on GIPRCNT using the following formula: […]\nScore is 0 for GIPRCNT values of 100 or above, 50 for GIPRCNT values of 0, and 100 for GIPRCNT values of -100."}
{"smiles": "CCCc1cc(=O)oc2c3c(c4c(c12)OC(C)(C)C=C4)O[C@@H](C)[C@H](C)C3=O", "growth": "86.6%"}
{"smiles": "COc1ccc(/C(C)=C(\\c2ccc(Cl)cc2)c2ccc(OCCN(C)C)cc2)cc1F", "growth": "64.7%"}
{"smiles": "CNC(=O)c1c(NC(=O)c2ccc(C(C)(C)C)cc2)sc2c1CCC(=O)C2", "growth": "-21.4% (active)"}
{"smiles": "C=C1c2c(C)nn(-c3ccc(O)cc3)c2N(C)C23C[C@@H]1C1(C)c4c(C)nn(-c5ccc(O)cc5)c4N(C)C(C)(C[C@H]12)C3", "note": "(stereo not given in full)", "growth": "24.2%"}
{"smiles": "C/C(=N\\NC(=O)Cn1c(-c2ccc(S(C)(=O)=O)cc2)nc2cc(Cl)ccc21)c1ccc(Cl)cc1", "growth": "79.7%"}
{"smiles": "COC(=O)CNC(=O)C(=O)c1c(O)c(O)c(C(C)C)c2cc(C)c(-c3c(C)cc4c(C(C)C)c(O)c(O)c(C(=O)C(=O)NCC(=O)OC)c4c3O)c(O)c12", "growth": "18%"}
{"smiles": "Cn1cc(-c2ccc3ncc(-c4ccc(CC(=O)Nc5cc(C(C)(C)C)nn5C)cc4)cc3c2)cn1", "growth": "7.38% [30 µM] (active)"}
{"smiles": "Fc1ccc(Nc2nc(Nc3ccc(-c4nc5ccccc5[nH]4)cc3)c3cn[nH]c3n2)cc1", "growth": "20.3%"}
{"smiles": "CCCCS(=O)(=O)Oc1ccc(-c2nc(C)c(C(=O)OCC)s2)cc1C=O", "growth": "65%"}
{"smiles": "O=C(NC(=S)Nc1ccc(-c2nc3ccccc3[nH]2)cc1)c1ccc2ccccc2c1", "growth": "-45.2% (active)"}
{"smiles": "O=C(Oc1ccc[nH]c1=O)c1cc([N+](=O)[O-])cc([N+](=O)[O-])c1", "growth": "113%"}
{"smiles": "O=C1NN(C(=O)c2ccc(O)cc2)C(c2ccccc2)=N/C1=C\\c1cn(-c2ccccc2)nc1-c1ccccc1", "growth": "112%"}
{"smiles": "COc1ccc(-c2cc(-c3ccc(Nc4nc(Nc5ccccc5)nc(Nc5ccc(Cl)cc5)n4)cc3)nc(N)c2C#N)cc1", "growth": "-96.1% (active)"}
{"smiles": "Cc1nc(Nc2ccccn2)sc1C(=O)/C=C/c1ccc(Br)cc1", "growth": "48.4%"}
{"smiles": "COc1ccc(OC)c(/C=C2\\COc3ccc(O)c(O)c3C2=O)c1", "growth": "1.23% (active)"}
{"smiles": "O=c1[nH]nc(-c2ccc(Cl)cc2)cc1Cc1ccccc1", "growth": "104%"}
{"smiles": "COc1cccc(-c2cnco2)c1OCc1c(C)c(COc2c(OC)cccc2-c2cnco2)c(C)c(COc2c(OC)cccc2-c2cnco2)c1C", "growth": "63.1%"}
{"smiles": "CN(C)c1ccc2cc(-c3ccccc3F)c(N)nc2c1", "growth": "3.93% (active)"}
{"smiles": "CCOc1cc(C2C(Cl)C(=O)N2n2cnnc2)ccc1O", "note": "(stereo not given)", "growth": "96.4%"}
{"smiles": "C(=C\\c1nc2ccccc2[nH]1)/c1nc2ccccc2[nH]1", "growth": "109%"}
{"smiles": "O=C(c1ccccc1)c1ccc(N2C(=O)C3C4c5ccccc5C(/C=C/C(=O)c5ccccn5)(c5ccccc54)C3C2=O)cc1", "note": "(stereo not given)", "growth": "-54.1% (active)"}
{"smiles": "Cc1ccc2c(n1)C(=O)C(Oc1ccc(F)cc1)=CC2=O", "growth": "73.2%"}
{"smiles": "CCN(CC)CCOC(=O)N1c2ccccc2Sc2ccccc21", "growth": "107%"}
{"smiles": "Cc1cccc(-c2cc(O)c(C(=O)N3CCOCC3)s2)c1", "growth": "15%"}
{"smiles": "O=C(NCCOCCOCCNc1cccc2c1C(=O)N(C1CCCNC1=O)C2=O)c1cc2c(o1)C(=O)c1ccccc1C2=O", "note": "(stereo not given)", "growth": "-25% (active)"}
{"smiles": "CC(C)OCCCNCC(=O)Nc1ccc(S(=O)(=O)c2ccc(NC(=O)CNCCCOC(C)C)cc2)cc1", "growth": "105%"}
{"smiles": "Cc1cc2c(F)c(Oc3ncnc(Nc4ccc(N5C[C@@H](C)N[C@@H](C)C5)cc4)c3C#N)cc(F)c2[nH]1", "growth": "-29.6% (active)"}
{"smiles": "Cc1[nH]c(-c2nc3ccccc3[nH]2)c(C)c1C(=O)N1CCOCC1", "growth": "103%"}
{"smiles": "c1ccc(-c2oc3ccccc3c2-c2ccccc2)cc1", "growth": "100%"}
{"smiles": "COc1cc2c(cc1OC)-c1ccc3cc4c(cc3c1N(CCN(C)C)C2)OCO4", "growth": "8.78% (active)"}
{"smiles": "Cn1ncc2c(Nc3ccc(Br)cc3)nc(Nc3ccc(Br)cc3)nc21", "growth": "68.2%"}
{"smiles": "CCCCNC(=O)NS(=O)(=O)c1ccc(N2N=C(c3ccc(C)cc3C)CC2c2ccc(N(C)C)cc2)cc1", "note": "(stereo not given)", "growth": "51.2%"}
{"smiles": "CC(C)CCC[C@@H](C)[C@H]1CCC2C3=CCn4c(=O)ccc(=O)n4C3CC[C@@]21C", "note": "(stereo not given in full)", "growth": "-96.5% (active)"}
{"smiles": "O=S(=O)(NCCNc1cc(-c2c(-c3cccc(O)c3)nc3sccn23)ccn1)c1ccc(Br)cc1", "growth": "60.3%"}
{"smiles": "OC(CBr)c1ccnc2ccccc12", "note": "(stereo not given)", "growth": "106%"}
{"smiles": "CCCCN1CCN(c2ccc3nc(-c4ccc5nc(-c6ccc(OCC)c(OCC)c6)[nH]c5c4)[nH]c3c2)CC1", "growth": "-87.3% (active)"}
{"smiles": "CN1C(=O)CCC(N2C(=O)c3cccc(NCCOCCOCCNC(=O)c4cc5c(o4)C(=O)c4ccccc4C5=O)c3C2=O)C1=O", "note": "(stereo not given)", "growth": "-44.7% (active)"}
{"smiles": "Cc1ccccc1NC(=O)CN(C)C", "growth": "113%"}
{"smiles": "Nc1nc(I)c2ncn(C3OC(CO)C(O)C3O)c2n1", "note": "(stereo not given)", "growth": "112%"}
{"smiles": "N=C(N)c1ccc(-c2ccc(-c3ccc(Cl)c(Cl)c3)o2)nc1", "growth": "-80.8% (active)"}
